What all share (test): DAPPL (digital affinity profiling via proximity ligation, sequencing); 10 mM Tris-HCl pH 7.5, 50 mM NaCl, 1 mM DTT, 4% glycerol, room temperature, 30 min; GST-TFs on glutathione beads, 16-mer random dsDNA library, 0.1% formaldehyde crosslink after washing; high values mean tight binding
One assay concerns the target T1, FLI1 (Homo sapiens, UniProt Q01543 1-452).
T1 sequence: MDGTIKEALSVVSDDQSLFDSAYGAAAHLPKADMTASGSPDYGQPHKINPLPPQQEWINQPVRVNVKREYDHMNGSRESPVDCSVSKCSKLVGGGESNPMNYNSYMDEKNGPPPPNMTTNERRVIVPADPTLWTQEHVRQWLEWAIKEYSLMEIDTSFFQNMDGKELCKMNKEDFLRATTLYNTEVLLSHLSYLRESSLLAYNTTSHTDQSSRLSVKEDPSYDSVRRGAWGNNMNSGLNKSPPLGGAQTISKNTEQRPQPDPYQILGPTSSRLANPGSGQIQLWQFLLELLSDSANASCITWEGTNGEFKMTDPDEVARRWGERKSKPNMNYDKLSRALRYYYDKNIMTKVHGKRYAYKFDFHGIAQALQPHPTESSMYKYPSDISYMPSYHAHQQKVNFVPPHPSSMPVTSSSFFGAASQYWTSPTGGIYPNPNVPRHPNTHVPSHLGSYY
The settings on record: protein: recombinant; tags: N-terminal GST; dsDNA, one strand shown. The procedure, abridged:
(§1)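 Binding signal is each hexamer's read frequency for a factor divided by its frequency in the tag-only sample. The factors were GST-fused human transcription factors from yeast, captured on glutathione beads, DNA-barcoded and pooled with that sample. Pools were incubated with 200 nmole of a random double-stranded 16-mer DNA library in Tris/NaCl/DTT/glycerol buffer at room temperature for 30 min, then washed, crosslinked with 0.1% formaldehyde, proximity-ligated with BsaI/T4 ligase (1 h, 37 °C), PCR-amplified and sequenced on an Illumina NextSeq500.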

For another assay, the target named is T2, ELK1 (Homo sapiens, UniProt P19419 1-428).
T2 sequence: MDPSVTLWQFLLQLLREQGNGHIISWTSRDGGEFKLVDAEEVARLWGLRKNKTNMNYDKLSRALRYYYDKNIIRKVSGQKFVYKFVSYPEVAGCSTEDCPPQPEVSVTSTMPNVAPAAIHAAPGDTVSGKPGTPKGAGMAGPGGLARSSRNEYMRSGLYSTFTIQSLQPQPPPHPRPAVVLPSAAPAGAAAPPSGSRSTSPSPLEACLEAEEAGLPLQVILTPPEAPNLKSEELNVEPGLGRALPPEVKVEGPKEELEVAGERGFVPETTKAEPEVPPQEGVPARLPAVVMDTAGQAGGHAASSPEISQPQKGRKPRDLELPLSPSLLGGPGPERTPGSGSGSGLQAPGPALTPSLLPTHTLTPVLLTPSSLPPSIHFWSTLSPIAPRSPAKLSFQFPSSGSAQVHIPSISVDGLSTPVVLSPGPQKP
The following applies: protein: recombinant; tags: N-terminal GST; dsDNA, one strand shown. The procedure, abridged:
as §1

A further assay has as its target T3, GABPA (Homo sapiens, UniProt Q06546 1-454).
T3 sequence: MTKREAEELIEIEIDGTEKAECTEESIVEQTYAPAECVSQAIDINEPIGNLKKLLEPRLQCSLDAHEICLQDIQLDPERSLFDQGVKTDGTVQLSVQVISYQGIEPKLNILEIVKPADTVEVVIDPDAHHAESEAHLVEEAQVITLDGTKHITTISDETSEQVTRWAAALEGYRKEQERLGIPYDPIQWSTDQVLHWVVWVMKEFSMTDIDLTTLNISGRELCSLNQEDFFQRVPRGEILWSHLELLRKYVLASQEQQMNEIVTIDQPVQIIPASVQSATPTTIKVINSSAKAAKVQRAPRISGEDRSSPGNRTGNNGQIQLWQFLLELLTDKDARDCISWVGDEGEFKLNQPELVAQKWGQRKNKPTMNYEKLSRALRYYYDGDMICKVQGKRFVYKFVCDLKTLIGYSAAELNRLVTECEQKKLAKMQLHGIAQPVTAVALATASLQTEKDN
The settings on record: protein: recombinant; tags: N-terminal GST; dsDNA, one strand shown. A digest of the protocol:
as §1

The next assay has as its target T4, ERG (Homo sapiens, UniProt P11308 1-479).
T4 sequence: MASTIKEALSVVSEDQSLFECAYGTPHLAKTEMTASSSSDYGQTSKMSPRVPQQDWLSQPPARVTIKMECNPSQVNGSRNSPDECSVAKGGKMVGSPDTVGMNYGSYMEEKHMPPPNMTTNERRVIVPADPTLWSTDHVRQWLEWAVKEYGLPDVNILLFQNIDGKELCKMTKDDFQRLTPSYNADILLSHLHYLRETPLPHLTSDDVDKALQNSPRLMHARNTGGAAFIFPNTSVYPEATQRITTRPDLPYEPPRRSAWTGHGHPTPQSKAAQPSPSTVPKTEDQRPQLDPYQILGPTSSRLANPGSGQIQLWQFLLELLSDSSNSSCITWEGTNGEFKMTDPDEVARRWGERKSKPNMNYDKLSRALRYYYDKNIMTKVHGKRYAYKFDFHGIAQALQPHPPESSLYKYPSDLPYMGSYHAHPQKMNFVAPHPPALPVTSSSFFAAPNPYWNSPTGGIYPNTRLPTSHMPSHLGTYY
The following applies: protein: recombinant; tags: N-terminal GST; dsDNA, one strand shown. A digest of the protocol:
as §1

The next assay has as its target ELF1 (Homo sapiens, UniProt P32519 1-619). The settings on record: protein: recombinant; tags: N-terminal GST; dsDNA, one strand shown. A digest of the protocol:
as §1

For a further assay, the target named is T5, EHF (Homo sapiens, UniProt Q9NZC4 1-300).
T5 sequence: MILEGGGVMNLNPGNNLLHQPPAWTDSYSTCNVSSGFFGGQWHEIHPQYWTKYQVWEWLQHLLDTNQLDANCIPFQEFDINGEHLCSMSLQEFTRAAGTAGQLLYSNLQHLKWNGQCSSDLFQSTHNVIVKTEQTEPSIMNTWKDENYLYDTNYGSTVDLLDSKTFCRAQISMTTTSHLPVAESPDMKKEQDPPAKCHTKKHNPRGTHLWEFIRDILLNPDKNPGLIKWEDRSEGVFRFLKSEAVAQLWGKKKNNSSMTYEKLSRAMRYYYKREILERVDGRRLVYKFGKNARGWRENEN
The settings on record: protein: recombinant; tags: N-terminal GST; dsDNA, one strand shown. A digest of the protocol: as §1

A further assay has as its target SPI1 (Homo sapiens, UniProt P17947 1-270). The following applies: protein: recombinant; tags: N-terminal GST; dsDNA, one strand shown. A digest of the protocol: as §1
The target in a further assay is SPIB (Homo sapiens, UniProt Q01892 1-262). The settings on record: protein: recombinant; tags: N-terminal GST; dsDNA, one strand shown. A digest of the protocol:
as §1

The target in another assay is T6, ELK3 (Homo sapiens, UniProt P41970 1-407).
T6 sequence: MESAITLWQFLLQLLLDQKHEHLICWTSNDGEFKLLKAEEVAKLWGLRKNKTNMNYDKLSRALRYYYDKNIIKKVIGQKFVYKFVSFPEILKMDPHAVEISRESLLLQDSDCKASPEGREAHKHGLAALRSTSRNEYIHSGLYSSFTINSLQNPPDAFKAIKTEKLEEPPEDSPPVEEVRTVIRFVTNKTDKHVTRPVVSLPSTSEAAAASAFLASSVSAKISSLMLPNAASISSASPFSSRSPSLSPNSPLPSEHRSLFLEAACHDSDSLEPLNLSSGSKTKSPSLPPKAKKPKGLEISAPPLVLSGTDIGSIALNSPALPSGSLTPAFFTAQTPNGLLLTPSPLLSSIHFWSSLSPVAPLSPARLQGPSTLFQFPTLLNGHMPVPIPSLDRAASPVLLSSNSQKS
The settings on record: protein: recombinant; tags: N-terminal GST; dsDNA, one strand shown. A digest of the protocol:
as §1

In another assay the target is T7, FEV (Homo sapiens, UniProt Q99581 1-238).
T7 sequence: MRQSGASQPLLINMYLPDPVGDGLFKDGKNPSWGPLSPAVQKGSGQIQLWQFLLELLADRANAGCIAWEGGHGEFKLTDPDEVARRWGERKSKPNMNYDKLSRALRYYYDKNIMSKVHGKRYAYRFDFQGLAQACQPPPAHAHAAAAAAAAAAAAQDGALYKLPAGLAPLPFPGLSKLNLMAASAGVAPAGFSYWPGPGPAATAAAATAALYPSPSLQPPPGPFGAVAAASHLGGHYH
The following applies: protein: recombinant; tags: N-terminal GST; dsDNA, one strand shown. A digest of the protocol:
as §1

The next assay has as its target ETV5 (Homo sapiens, UniProt P41161 1-510). The following applies: protein: recombinant; tags: N-terminal GST; dsDNA, one strand shown. The procedure, abridged:
as §1

The target in a further assay is HSF1 (Homo sapiens, UniProt Q00613 1-529). The following applies: protein: recombinant; tags: N-terminal GST; chain copies: 3; dsDNA, one strand shown. A digest of the protocol:
as §1

For the next assay, the target named is T8, SPIC (Homo sapiens, UniProt Q8N5J4 1-248).
T8 sequence: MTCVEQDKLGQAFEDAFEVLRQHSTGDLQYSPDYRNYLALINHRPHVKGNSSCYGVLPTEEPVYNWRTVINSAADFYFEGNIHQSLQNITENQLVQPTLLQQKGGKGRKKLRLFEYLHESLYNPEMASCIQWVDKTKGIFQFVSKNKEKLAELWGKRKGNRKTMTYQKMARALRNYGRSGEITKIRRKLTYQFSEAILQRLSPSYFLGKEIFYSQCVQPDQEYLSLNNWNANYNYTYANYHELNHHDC
The following applies: protein: recombinant; tags: N-terminal GST; dsDNA, one strand shown. A digest of the protocol: as §1

The target in the next assay is ELF4 (Homo sapiens, UniProt Q99607 1-663). The settings on record: protein: recombinant; tags: N-terminal GST; dsDNA, one strand shown. The procedure, abridged: as §1
Chain of ELF4 (Q99607 whole entry): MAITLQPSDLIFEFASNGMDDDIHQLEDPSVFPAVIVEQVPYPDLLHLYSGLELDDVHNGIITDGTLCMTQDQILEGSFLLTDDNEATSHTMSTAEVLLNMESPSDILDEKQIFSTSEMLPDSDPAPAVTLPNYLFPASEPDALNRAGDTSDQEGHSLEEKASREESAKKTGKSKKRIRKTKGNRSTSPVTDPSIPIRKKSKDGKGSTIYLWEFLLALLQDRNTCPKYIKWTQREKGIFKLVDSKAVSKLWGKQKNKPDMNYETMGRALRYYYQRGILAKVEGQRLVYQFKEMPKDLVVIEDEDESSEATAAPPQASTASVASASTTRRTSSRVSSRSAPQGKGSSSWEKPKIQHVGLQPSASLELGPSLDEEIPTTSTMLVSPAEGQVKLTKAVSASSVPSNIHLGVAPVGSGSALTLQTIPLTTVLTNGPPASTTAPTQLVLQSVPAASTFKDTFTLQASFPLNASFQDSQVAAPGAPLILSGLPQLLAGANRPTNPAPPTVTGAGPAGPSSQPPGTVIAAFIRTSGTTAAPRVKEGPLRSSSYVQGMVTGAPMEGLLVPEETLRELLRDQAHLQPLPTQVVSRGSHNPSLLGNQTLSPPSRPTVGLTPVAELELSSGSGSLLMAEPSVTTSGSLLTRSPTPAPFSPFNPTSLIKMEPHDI
Another assay addresses T9, ELK4 (Homo sapiens, UniProt P28324-2 1-405).
T9 sequence: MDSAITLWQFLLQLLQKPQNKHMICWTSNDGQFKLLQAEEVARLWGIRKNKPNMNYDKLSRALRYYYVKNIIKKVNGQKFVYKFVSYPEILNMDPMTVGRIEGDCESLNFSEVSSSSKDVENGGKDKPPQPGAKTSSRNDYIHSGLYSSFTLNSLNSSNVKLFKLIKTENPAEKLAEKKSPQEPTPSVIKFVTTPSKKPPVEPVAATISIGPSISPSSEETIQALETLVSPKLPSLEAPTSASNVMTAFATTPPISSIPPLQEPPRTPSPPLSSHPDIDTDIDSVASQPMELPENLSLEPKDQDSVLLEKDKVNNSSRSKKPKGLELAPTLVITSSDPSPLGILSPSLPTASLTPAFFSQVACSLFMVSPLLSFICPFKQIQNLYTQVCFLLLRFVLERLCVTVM
The settings on record: protein: recombinant; tags: N-terminal GST; dsDNA, one strand shown. The procedure, abridged:
as §1

Another assay has as its target T10, ETV2 (Homo sapiens, UniProt O00321 1-342).
T10 sequence: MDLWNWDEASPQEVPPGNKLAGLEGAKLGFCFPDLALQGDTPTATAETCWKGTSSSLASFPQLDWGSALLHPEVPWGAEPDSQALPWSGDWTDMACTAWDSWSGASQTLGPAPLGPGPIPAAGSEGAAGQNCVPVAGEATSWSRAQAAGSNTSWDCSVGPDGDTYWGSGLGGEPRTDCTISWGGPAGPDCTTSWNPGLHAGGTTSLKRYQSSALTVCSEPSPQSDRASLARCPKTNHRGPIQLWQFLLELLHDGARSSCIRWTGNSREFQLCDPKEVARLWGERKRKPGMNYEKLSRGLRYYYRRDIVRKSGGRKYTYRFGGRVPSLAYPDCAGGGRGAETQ
The following applies: protein: recombinant; tags: N-terminal GST; dsDNA, one strand shown. The procedure, abridged: as §1

The target in the next assay is T11, ELF3 (Homo sapiens, UniProt P78545 1-371).
T11 sequence: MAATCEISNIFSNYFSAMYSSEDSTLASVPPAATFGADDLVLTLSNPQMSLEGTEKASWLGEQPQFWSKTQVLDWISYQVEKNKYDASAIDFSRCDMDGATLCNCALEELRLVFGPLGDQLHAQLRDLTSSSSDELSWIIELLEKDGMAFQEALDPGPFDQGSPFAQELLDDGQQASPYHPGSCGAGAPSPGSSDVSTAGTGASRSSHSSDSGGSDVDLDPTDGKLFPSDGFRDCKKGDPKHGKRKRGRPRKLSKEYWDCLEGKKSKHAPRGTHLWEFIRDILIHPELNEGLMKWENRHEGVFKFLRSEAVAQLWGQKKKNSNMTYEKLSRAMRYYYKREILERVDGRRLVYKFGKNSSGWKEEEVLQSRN
The settings on record: protein: recombinant; tags: N-terminal GST; dsDNA, one strand shown. The procedure, abridged:
as §1

In the next assay the target is CRX (Homo sapiens, UniProt O43186 1-299). The settings on record: protein: recombinant; tags: N-terminal GST; dsDNA, one strand shown. The procedure, abridged: as §1
Chain of CRX (O43186 whole entry): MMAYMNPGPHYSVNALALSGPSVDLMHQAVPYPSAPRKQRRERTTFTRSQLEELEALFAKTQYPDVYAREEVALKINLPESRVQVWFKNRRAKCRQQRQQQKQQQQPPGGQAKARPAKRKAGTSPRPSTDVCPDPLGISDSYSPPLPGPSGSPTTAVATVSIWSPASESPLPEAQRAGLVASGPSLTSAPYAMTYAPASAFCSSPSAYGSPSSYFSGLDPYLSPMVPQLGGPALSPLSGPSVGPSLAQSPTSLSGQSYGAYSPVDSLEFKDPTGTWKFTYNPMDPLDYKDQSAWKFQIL
A further assay has as its target ETV1 (Homo sapiens, UniProt P50549 1-477). The settings on record: protein: recombinant; tags: N-terminal GST; dsDNA, one strand shown. A digest of the protocol: as §1

Chain of ETV5 (P41161 whole entry): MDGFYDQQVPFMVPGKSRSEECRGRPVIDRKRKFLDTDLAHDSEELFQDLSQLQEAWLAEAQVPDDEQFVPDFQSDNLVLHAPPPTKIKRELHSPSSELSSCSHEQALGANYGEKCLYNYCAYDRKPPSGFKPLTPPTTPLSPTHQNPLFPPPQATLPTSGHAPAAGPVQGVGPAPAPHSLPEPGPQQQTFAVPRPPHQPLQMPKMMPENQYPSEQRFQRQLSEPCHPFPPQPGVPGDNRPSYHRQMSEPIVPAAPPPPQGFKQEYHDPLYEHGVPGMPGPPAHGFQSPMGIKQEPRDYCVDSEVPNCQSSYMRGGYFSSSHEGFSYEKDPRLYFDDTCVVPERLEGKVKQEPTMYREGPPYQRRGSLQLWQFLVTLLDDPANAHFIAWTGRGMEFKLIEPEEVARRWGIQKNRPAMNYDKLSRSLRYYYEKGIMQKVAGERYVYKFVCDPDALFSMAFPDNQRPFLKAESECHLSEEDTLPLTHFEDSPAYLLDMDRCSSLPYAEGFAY
Chain of SPIB (Q01892 whole entry): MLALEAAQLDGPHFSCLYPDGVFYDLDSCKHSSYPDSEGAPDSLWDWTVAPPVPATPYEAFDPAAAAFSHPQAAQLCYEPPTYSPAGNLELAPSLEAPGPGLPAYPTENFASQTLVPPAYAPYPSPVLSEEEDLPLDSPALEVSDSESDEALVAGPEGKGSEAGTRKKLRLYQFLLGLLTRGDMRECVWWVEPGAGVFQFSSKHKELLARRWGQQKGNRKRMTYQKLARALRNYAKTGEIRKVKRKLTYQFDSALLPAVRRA
Chain of ELF1 (P32519 whole entry): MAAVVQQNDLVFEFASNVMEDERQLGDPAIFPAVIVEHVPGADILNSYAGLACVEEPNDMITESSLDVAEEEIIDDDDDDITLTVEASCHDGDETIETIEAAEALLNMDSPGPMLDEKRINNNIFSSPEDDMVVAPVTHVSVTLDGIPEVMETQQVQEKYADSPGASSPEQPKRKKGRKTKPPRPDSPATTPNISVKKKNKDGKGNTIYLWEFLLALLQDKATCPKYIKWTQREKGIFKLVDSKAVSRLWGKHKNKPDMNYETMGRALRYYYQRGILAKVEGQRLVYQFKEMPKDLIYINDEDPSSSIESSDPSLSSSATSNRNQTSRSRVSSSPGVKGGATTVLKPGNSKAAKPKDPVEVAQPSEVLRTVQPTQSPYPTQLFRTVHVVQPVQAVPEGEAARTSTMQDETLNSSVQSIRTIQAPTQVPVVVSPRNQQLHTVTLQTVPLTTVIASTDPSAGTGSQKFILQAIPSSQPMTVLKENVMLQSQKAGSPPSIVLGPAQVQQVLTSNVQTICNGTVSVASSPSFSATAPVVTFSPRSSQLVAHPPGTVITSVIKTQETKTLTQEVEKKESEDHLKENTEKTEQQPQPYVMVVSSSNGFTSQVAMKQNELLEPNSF
Chain of ETV1 (P50549 whole entry): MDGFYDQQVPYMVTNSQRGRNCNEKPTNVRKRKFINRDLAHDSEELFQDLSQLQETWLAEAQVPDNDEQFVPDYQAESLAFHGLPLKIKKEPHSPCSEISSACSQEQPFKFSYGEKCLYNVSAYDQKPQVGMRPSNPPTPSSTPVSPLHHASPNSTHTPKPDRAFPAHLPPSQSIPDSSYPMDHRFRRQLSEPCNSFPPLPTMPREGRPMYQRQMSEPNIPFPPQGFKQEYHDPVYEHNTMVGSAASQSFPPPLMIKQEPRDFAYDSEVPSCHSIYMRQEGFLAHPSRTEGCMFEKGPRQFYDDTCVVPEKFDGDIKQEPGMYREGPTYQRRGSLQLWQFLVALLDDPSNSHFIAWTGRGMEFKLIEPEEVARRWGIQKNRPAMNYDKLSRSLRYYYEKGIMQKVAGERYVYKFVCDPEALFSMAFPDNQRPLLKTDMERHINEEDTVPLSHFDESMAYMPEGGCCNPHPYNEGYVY
Chain of HSF1 (Q00613 whole entry): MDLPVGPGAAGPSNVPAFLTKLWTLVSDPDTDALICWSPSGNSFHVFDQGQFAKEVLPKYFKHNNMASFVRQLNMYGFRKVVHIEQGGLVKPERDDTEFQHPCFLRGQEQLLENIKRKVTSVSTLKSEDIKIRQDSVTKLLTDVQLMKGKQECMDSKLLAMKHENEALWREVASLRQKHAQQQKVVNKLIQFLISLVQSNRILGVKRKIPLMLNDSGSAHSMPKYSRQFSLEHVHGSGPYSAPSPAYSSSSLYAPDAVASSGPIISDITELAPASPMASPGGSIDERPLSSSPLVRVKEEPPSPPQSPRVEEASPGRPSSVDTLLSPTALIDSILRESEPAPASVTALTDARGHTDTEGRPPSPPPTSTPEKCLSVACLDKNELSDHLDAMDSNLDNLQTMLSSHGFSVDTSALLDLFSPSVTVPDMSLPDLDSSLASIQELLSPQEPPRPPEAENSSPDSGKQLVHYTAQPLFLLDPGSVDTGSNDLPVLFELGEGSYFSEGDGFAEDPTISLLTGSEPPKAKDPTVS

On to GCCCCT, for which the binding signal with FLI1 was 1.22 fold enrichment (6-mer frequency, TF over GST control); with ELK1 it was 1.2 fold enrichment (6-mer frequency, TF over GST control); with GABPA it was 1.24 fold enrichment (6-mer frequency, TF over GST control); with ERG, 1.23 fold enrichment (6-mer frequency, TF over GST control); with ELF1, 1.37 fold enrichment (6-mer frequency, TF over GST control); in the assay with EHF it was 1.43 fold enrichment (6-mer frequency, TF over GST control). Moreover, the binding signal with SPI1 was 1.29 fold enrichment (6-mer frequency, TF over GST control); with SPIB it was 1.21 fold enrichment (6-mer frequency, TF over GST control); in the assay with ELK3, 1.36 fold enrichment (6-mer frequency, TF over GST control); in the assay with FEV it was 1.39 fold enrichment (6-mer frequency, TF over GST control); in the assay with ETV5, 1.39 fold enrichment (6-mer frequency, TF over GST control); with HSF1, 1.13 fold enrichment (6-mer frequency, TF over GST control). Also, the binding signal in the assay with SPIC was 1.22 fold enrichment (6-mer frequency, TF over GST control); with ELF4 it was 1.4 fold enrichment (6-mer frequency, TF over GST control); in the assay with ELK4, 1.37 fold enrichment (6-mer frequency, TF over GST control); with ETV2, 1.28 fold enrichment (6-mer frequency, TF over GST control); with ELF3 it was 1.24 fold enrichment (6-mer frequency, TF over GST control); with CRX, 1.12 fold enrichment (6-mer frequency, TF over GST control). In addition, the binding signal with ETV1 is 1.34 fold enrichment (6-mer frequency, TF over GST control).

Values taken from paper PMC7862700, “An all-to-all approach to the identification of sequence-specific readers for epigenetic DNA modifications on cytosine”.
